Screens: PubChem, several laboratories
An excerpt weighted towards active compounds, which were near 32% of everything screened.
PostGolgi ctrl: growth inhibition of yeast control strain, primary screen, counter-screen for post-Golgi transport modulator project. efflux-deficient yeast background strain, growth absorbance A615, 16 h. inhibition, % at 10 µM. AID 738, 2007. hit rate 5% among 98,000
CYP2C9 activ: human CYP2C9 activators, primary screen, biochemical, luminescence; recombinant CYP2C9, luciferin-H conversion; stronger effect = higher value; factor 1 = untreated enzyme, 0 = blocked; activation factor at 5 µM; hit rate 1.4% among 96,000; AID 1024, 2008; Cytochrome P450 2C9 (Homo sapiens), P11712;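 active means activation factor of 2 or more for CYP2C9 at a 5 µM dose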
CYP2C9 inh: blockers of cytochrome P450 2C9 activity – biochemical, luminescence, ADME assay, primary screen; P11712; CYP2C9 Supersomes, luciferin-H conversion; inhibition, % at 5 µM; hit rate 20% among 96,000;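 active means blocking of liver enzyme CYP2C9 beyond about 50% at 5 µM, limit read from the data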
CYP2C19 activ: human CYP2C19 activators, primary screen, biochemical, luminescence; recombinant CYP2C19, luciferin-H EGE luminescence; stronger effect = higher value; 0 = fully inhibited enzyme, 1 = untreated enzyme; activation factor at 5 µM; 96,000 tested, under 10 active;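 active means activation factor of at least 2 at 5 µM in the primary screen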
Target sequence (P33261 whole entry, looked up): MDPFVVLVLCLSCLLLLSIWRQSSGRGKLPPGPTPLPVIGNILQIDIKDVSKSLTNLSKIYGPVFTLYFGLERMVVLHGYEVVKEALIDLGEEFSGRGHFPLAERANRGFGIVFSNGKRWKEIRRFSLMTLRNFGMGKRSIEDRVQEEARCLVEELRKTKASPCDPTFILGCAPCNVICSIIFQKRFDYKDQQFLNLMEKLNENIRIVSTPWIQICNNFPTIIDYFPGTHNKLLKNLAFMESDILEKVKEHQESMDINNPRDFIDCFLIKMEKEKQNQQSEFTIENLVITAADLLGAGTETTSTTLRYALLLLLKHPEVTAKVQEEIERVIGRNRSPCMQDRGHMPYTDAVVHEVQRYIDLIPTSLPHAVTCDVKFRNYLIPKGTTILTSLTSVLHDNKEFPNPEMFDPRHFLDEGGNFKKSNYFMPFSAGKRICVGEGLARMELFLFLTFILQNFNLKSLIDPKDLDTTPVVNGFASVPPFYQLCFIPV
PostGolgi yeast: phenotypic screen on post-Golgi transport, primary screen. post-Golgi transport phenotypic cell assay. inhibition, % at 10 µM. hit rate 0.9% among 98,000;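 further: yeast cells grown in 1536-well plates; yeast grown about 18 h at 30C before absorbance read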
CYP2C19 inh: blockers of cytochrome P450 2C19 activity – biochemical, luminescence, ADME assay, primary screen; hit rate 21% among 96,000; CYP2C19 Supersomes, luciferin-H EGE luminescence, 30 min; P33261; inhibition, % at 5 µM;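 active means CYP2C19 inhibition above a set limit at 5 µM in the primary screen, cut at about 50% in these data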
Each line names hits and unclear results; the compound was inactive in the other large screens. Unless noted, no stated cut-off is given here; in the data, active means inhibition above about 30%; inactive means the rest.

O=C(O)CC/C(=N\Nc1ccc(S(=O)(=O)N2CCCC2)cc1[N+](=O)[O-])c1cccs1	CYP2C9 inh 99
O=C(NCSC1=NCCS1)c1ccccc1	none
N#Cc1c2n(c3c(=O)n(Cc4ccc(Cl)cc4)cnc13)CCCC2	CYP2C9 inh 62.4, CYP2C19 inh 99.9
CCC(CO)NCc1ccc2c(c1)n(C)c(=O)n2C (stereo not given)	none
CCN(CC)S(=O)(=O)c1ccc(-c2nnc(SCC(=O)Nc3nc(C)cs3)o2)cc1	none
CCC(C)N1CC(C(=O)NC2CCCCC2)CC1=O (stereo not given)	PostGolgi ctrl 32.7
O=C(O)CCCC(=O)Nc1c(F)c(F)c(F)c(F)c1F	none
O=S(=O)(c1ccc(F)c(Cl)c1)N1CCCC1	CYP2C19 inh 54
COC(=O)CC1Oc2ccccc2N(Cc2ccc(C)cc2)C1=O (stereo not given)	none
CC1CCCN(S(=O)(=O)c2ccc(NC(=O)CN3CCN(C)CC3)cc2)C1 (stereo not given)	none
O=C(CSc1nnnn1-c1ccccc1)Nc1nc(-c2ccccc2)ns1	none
COc1ccc(OCC(=O)N2CCN(c3nnc(-c4ccccc4)c4ccccc34)CC2)cc1	PostGolgi ctrl 32, CYP2C19 inh 50
COc1cccc2cc(C(=O)n3ccc(C)n3)c(=O)oc12	none
COc1ccc(C)cc1-n1c(SCC(=O)Nc2cc(C)on2)nc2sc(C)c(C)c2c1=O	none
COc1ccc(-c2cn3c(C)c(C(=O)N4CCN(c5ccc(F)cc5)CC4)sc3n2)cc1	none
CCOC(=O)c1cc(-c2ccc(C)cc2)n(CCC(=O)NCCCOC)c1C	CYP2C9 inh 100.0, CYP2C19 inh 93.0
CCn1c(SCC(=O)Nc2cccc(C)c2)nc2c(c1=O)SC(C)C2 (stereo not given)	CYP2C9 inh 75.1
CCN(CC)S(=O)(=O)c1cccc(C(=O)Nc2cc(C)cc(C)c2)c1	none
Cc1cc(OCCCCN2C(=O)NC(C)(C)C2=O)cc(C)c1Cl	CYP2C19 inh 76
CCCC1CCC(c2nc(-c3cccnc3)no2)CC1 (stereo not given)	none
Cc1ccc(OC(=O)c2ccc(N3CCOCC3)c([N+](=O)[O-])c2)cc1	PostGolgi ctrl 38
COc1ccc2[nH]c(=O)c(CN(Cc3cccs3)Cc3nnnn3C(C)(C)C)cc2c1	CYP2C9 inh 88, CYP2C19 inh 91
CCCC(=Nc1ccc(N)cc1)C1=C(O)C(C(=O)OC)C(C)(C)CC1=O (stereo not given)	none
Cc1ccc(OCCn2c(C)c(/C=N/n3cnnc3)c3ccccc32)cc1	CYP2C9 inh 89, CYP2C19 inh 86
O=C(O)c1ccc(NC(CSCc2ccc(F)cc2)C(=O)O)c([N+](=O)[O-])c1 (stereo not given)	CYP2C9 inh 90.4
O=C1Cc2ccccc2C(c2ccccc2)N1 (stereo not given)	none
COc1ccc(CCC(=O)NCc2ccco2)cc1	none
CCOC(=O)N1CCN(S(=O)(=O)c2ccc3c(c2)SC(C)C(=O)N3)CC1 (stereo not given)	none (no result: CYP2C9 activ, CYP2C9 inh, CYP2C19 activ, CYP2C19 inh)
CC(=O)Nc1sc2c(c1C(c1ccc(Cl)cc1)N1CCOCC1)CCCC2 (stereo not given)	PostGolgi ctrl 31
COc1ccc(CCCc2nnc(SCC(=O)Nc3cccc(C)c3)o2)cc1	CYP2C9 inh 64, CYP2C19 inh 54
O=C(Cc1ccccc1)N1CCCC(c2nc(-c3cccs3)no2)C1 (stereo not given)	none
O=C(Cn1ncc2c(=O)oc3ccccc3c21)Nc1nc2ccccc2s1	CYP2C9 inh 50.9
COc1ccc(CCN2C(=O)CC(N3CCN(S(=O)(=O)c4ccccc4)CC3)C2=O)cc1 (stereo not given)	none
COc1ccc(CNC(=O)Cn2nc(-c3ccc4c(c3)OCCO4)ccc2=O)cc1	CYP2C9 inh 59.6
C=CCn1c(SCC(=O)Nc2ccccc2)nnc1-c1cccc(S(=O)(=O)N2CCOCC2)c1	CYP2C9 inh 55, CYP2C19 inh 66
CCC(=O)N1CCc2cc(S(=O)(=O)Nc3ccc4c(c3)OCCO4)ccc21	CYP2C9 inh 58
Cn1c(SCc2nc(-c3ccc(Cl)cc3)no2)nnc1-c1ccco1	CYP2C9 inh 56.5, CYP2C19 inh 60.0
O=C(CSc1nc2ccc([N+](=O)[O-])cc2[nH]1)c1ccc2ccccc2c1	CYP2C9 inh 54.4
CCOC(=O)CNC(=O)CSc1nnc(-c2ccccc2)n1Cc1ccco1	none
CCCCCn1c(=O)c(F)cn(Cc2ccc(OC)c([N+](=O)[O-])c2)c1=O	CYP2C9 inh 51.5
Cc1c(NC(=O)CSc2nc3ccc(Cl)cc3[nH]2)c(=O)n(-c2ccccc2)n1C	none
O=C(CCN1CCCCCC1)Nc1ccc(F)cc1	none
CCC(C)[C@H](NC(=O)NCC1CCCO1)C(=O)OC (stereo not given in full)	none
Cc1ccc(Oc2ccc(S(=O)(=O)N3CCOCC3)cc2C(N)=O)c(-n2nc3ccccc3n2)c1	none
CS(=O)(=O)N1CCCC(c2nc(-c3ccc(S(=O)(=O)NCc4ccccc4)cc3)no2)C1 (stereo not given)	none
Cc1nnc2n(Cc3ccccc3)c(=O)c3c4c(sc3n12)COC(C)(C)C4	none
CC1CCN(CCCOc2ccc(OCc3ccccc3)cc2)CC1	none
CC(C)(C)NC(=O)CN(Cc1cccs1)C(=O)CCC(=O)Nc1nccs1	none
COc1cc(C2/C(=C(/O)c3ccc(OCC(C)C)cc3)C(=O)C(=O)N2CCN(C)C)ccc1O (stereo not given)	CYP2C19 inh 67.5
Clc1ccc(-c2noc(CSc3nnc(-c4ccncc4)n3-c3ccccc3)n2)cc1	CYP2C9 inh 72.5, CYP2C19 inh 66.5
CCOC(=O)CC(/C(C)=N\O)c1ccccc1 (stereo not given)	CYP2C19 inh 51
COc1ccc(Nc2ncccc2C(=O)O)cc1	none
CCOc1ccc(-n2c(=S)sc3c(=O)[nH]c(SCC(=O)N4CCC(C)CC4)nc32)cc1	CYP2C9 inh 97
Cc1cc(NCCCN2CCOCC2)n2nc(C)c(-c3ccc(F)cc3)c2n1	none
CC(C)(C)c1cn(-c2ccc(F)cc2)c(=S)[nH]1	CYP2C19 inh 62.9
Cc1cc(C)c(S(C)(=O)=O)c(Oc2ccccc2C)n1	none
Cn1c(=O)[nH]c(=O)c2c1nc(Br)n2CCSc1ncccn1	PostGolgi ctrl 35.5 (no result: CYP2C9 activ, CYP2C9 inh, CYP2C19 activ, CYP2C19 inh)
O=C(Nc1nc(-c2ccccc2)cs1)C1CCCN(S(=O)(=O)c2cccc([N+](=O)[O-])c2)C1 (stereo not given)	CYP2C9 inh 62
Cn1c(SCc2ccccc2F)nc2cccnc21	CYP2C19 inh 63.4
Cc1ccc(OCCn2cc(C(=S)N3CCCC3)c3ccccc32)cc1C	PostGolgi ctrl 31, CYP2C9 inh 63, CYP2C19 inh 67
CC(=O)c1ccc(NC(=O)CSCCO)cc1	none
